# Reference: the supplement of paper PMC10646978
# ± gives the standard deviation.
# Assays:
# Conditions in all cases: modulator concentration 10 µM
# [1] = tested on: RAW-Dual (murine macrophage reporter line); assay: NF-kB reporter (SEAP) activity fold change vs agonist alone; higher = enhanced NF-kB activity
# Procedure, shortened: (§1)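 Compound reached 10 μM final in each well by pin transfer, onto RAW-Dual murine macrophage reporter cells seeded at 50 000 per well in 384-well plates. After 1 hour at 37 °C, the cells were stimulated overnight with a PRR agonist. SEAP in the supernatant was read with QUANTI-Blue at 620 nm absorbance for NF-κB, and Lucia luciferase was read with QUANTI-Luc luminescence for IRF. Each signal was turned into fold change against the mean agonist-only control on the same plate, and two replicate plates were averaged with propagated errors.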
# [2] = tested on: RAW-Dual (murine macrophage reporter line); assay: IRF reporter (Lucia luciferase) activity fold change vs agonist alone; higher = enhanced IRF activity
# Procedure, shortened: as §1
# [3] = tested on: RAW-Dual (murine macrophage reporter line); assay: viability score (confluency relative to resting cells, overnight) (fraction); higher = more viable, active = viable (0.7 or more)
# Procedure, shortened: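 Overnight exposure to 10 μM final compound was carried out on RAW-Dual macrophages in 384-well plates. IncuCyte software generated two confluency masks over all wells imaged with IncuCyte. The viability score gives confluency in relation to resting cells. A compound met the cutoff if each mask exceeded 70% of resting cells.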
# [4] = agonist: CpG ODN 1826 0.5 ug/mL
Compound,"NF-kB reporter [1, 4]",NF-kB reporter ([1]; agonist: LPS 0.1 ug/mL),NF-kB reporter ([1]; agonist: MPLA […]),IRF reporter ([2]; agonist: 3'3'-cGAMP 10 ug/mL),IRF reporter ([2]; agonist: LPS 0.1 ug/mL),IRF reporter ([2]; agonist: MPLA […]),viability score [3]
CC1(C)CC(=O)c2c(nc3ccc(Br)cc3c2N)C1.Cl,0.513 ± 0.035,1.08 ± 0.067,0.883 ± 0.053,0.771 ± 0.036,1.07 ± 0.12,1.11 ± 0.11,0.995 (active)
COc1ccccc1S(=O)(=O)N1CC(Oc2nc3c(C(F)(F)F)cccc3s2)C1,0.935 ± 0.047,1.18 ± 0.097,1.38 ± 0.14,1.4 ± 0.15,1.43 ± 0.23,1.5 ± 0.4,1 (active)
Cl.Cl.NC1=NN(c2ccc(N)cc2)CC1,0.251 ± 0.043,1 ± 0.084,0.991 ± 0.13,0.763 ± 0.035,1.34 ± 0.28,1.22 ± 0.15,1 (active)
C[C@H](Cc1cc2c(c(C(N)=O)c1)N(CCCO)CC2)NCCOc1ccccc1OCC(F)(F)F,1.2 ± 0.2,1.09 ± 0.29,1.03 ± 0.057,0.732 ± 0.058,1.05 ± 0.26,0.893 ± 0.2,0.998 (active)
O=S(=O)(Cc1cccc(Cl)c1)N1C2CCC1CC(Oc1cccnc1)C2 (configuration not stated),1.07 ± 0.064,1.13 ± 0.1,1.08 ± 0.039,0.96 ± 0.064,1.12 ± 0.063,1.2 ± 0.12,1 (active)
CCCCCCOc1ccc(N2C(=O)CC(N3CCN(Cc4ccc5c(c4)OCO5)CC3)C2=O)cc1 (configuration not stated),0.919 ± 0.073,1.07 ± 0.075,0.9 ± 0.055,0.929 ± 0.032,1.38 ± 0.17,1.32 ± 0.12,0.991 (active)
COc1cc(C=Nc2ccc(-c3ccc(N=Cc4cc(OC)c(OC)cc4[N+](=O)[O-])cc3)cc2)c([N+](=O)[O-])cc1OC,0.742 ± 0.19,1.02 ± 0.065,1.02 ± 0.1,0.769 ± 0.1,1.03 ± 0.084,1.01 ± 0.41,1.01 (active)
CS(=O)(=O)N(Cc1ccccc1)c1ccc(C(=O)NCCSCc2ccc(Cl)cc2)cc1,0.924 ± 0.099,0.976 ± 0.062,1.01 ± 0.097,1.01 ± 0.028,1.54 ± 0.25,1.13 ± 0.14,1.01 (active)
O=C(CC1CCCCN1S(=O)(=O)c1ccccc1)NCCC1=CCCCC1 (configuration not stated),0.994 ± 0.13,1.21 ± 0.095,0.903 ± 0.13,1.03 ± 0.054,1.23 ± 0.08,1.38 ± 0.11,1.01 (active)
O=C(CCCCCl)NN1c2ccccc2CCc2ccccc21,1.18 ± 0.19,0.984 ± 0.11,1.09 ± 0.084,0.835 ± 0.022,1.18 ± 0.14,1.25 ± 0.29,1.01 (active)
COC(=O)C1=C(C)NC(=Cc2c(F)cccc2Cl)C1=O,0.944 ± 0.17,0.966 ± 0.077,0.963 ± 0.11,0.876 ± 0.023,1.23 ± 0.19,1.13 ± 0.16,0.985 (active)
Cc1nonc1OC(C)CNc1ccc([N+](=O)[O-])cc1 (configuration not stated),0.989 ± 0.078,1.01 ± 0.083,1.14 ± 0.089,0.84 ± 0.11,0.995 ± 0.1,0.843 ± 0.15,0.998 (active)
COC1CCN(c2ccc(C(=O)N3CC(n4cc(COc5ccccc5)nn4)C3)cc2)C1 (configuration not stated),1.17 ± 0.099,1.13 ± 0.1,0.959 ± 0.053,0.758 ± 0.043,1.12 ± 0.076,1.08 ± 0.24,0.922 (active)
O=C(O)c1ccccc1O,1.03 ± 0.23,1.04 ± 0.18,0.923 ± 0.052,0.925 ± 0.03,1.34 ± 0.12,1.23 ± 0.094,0.995 (active)
N#Cc1c(N=Cc2ccc(Cl)cc2)sc2c1CCCC2,0.912 ± 0.16,1.01 ± 0.21,0.89 ± 0.068,0.915 ± 0.031,1.17 ± 0.21,1.21 ± 0.12,1 (active)
CC1CC(=O)C2=C(C1)OC(N)=C(C#N)C2c1ccc(Cl)cc1 (configuration not stated),0.905 ± 0.093,1.06 ± 0.075,0.928 ± 0.042,0.721 ± 0.03,1 ± 0.07,0.909 ± 0.13,0.992 (active)
CC(C)Cn1c(=O)n(C)c(=O)c2[nH]cnc21,1.41 ± 0.11,1.01 ± 0.055,1.08 ± 0.026,0.849 ± 0.049,0.88 ± 0.12,0.884 ± 0.21,0.983 (active)
O=S(=O)(Nc1nc2ccccc2n2nnnc12)c1ccc(F)cc1,1.01 ± 0.1,1.03 ± 0.068,0.934 ± 0.067,0.865 ± 0.021,1.21 ± 0.15,0.964 ± 0.25,1.01 (active)
CCCCCCCCCCCCCCCCOc1nc2ccc(C)cc2c(=O)o1,1.1 ± 0.32,1.09 ± 0.057,0.961 ± 0.13,0.921 ± 0.034,1.27 ± 0.15,1.08 ± 0.23,1 (active)
CC(Sc1ccc(Cl)cc1)C(=O)NCc1cccnc1 (configuration not stated),1.07 ± 0.09,0.846 ± 0.065,1.08 ± 0.2,0.846 ± 0.031,0.905 ± 0.058,0.741 ± 0.14,0.992 (active)
CCC(C(=O)N1CC(Nc2cnccn2)C1)c1ccccc1 (configuration not stated),0.995 ± 0.052,1.06 ± 0.12,0.996 ± 0.14,1.03 ± 0.067,1.24 ± 0.085,1.19 ± 0.09,0.984 (active)
NS(=O)(=O)C#Cc1ccccc1,0.0641 ± 0.011,0.0588 ± 0.0047,0.159 ± 0.013,0.0153 ± 0.0016,0.0325 ± 0.0031,0.0392 ± 0.0098,0.7 (active)
CCCc1cc(=O)[nH]c(=S)[nH]1,1.37 ± 0.11,1.07 ± 0.05,1.3 ± 0.11,0.611 ± 0.028,1.03 ± 0.082,0.903 ± 0.076,1.02 (active)
O=C(c1ccc2ccccc2n1)N1CCc2ncncc2C1,1.08 ± 0.054,1.04 ± 0.083,0.862 ± 0.044,0.956 ± 0.063,1.09 ± 0.18,1.11 ± 0.27,1.01 (active)
O=C(NCC(F)(F)F)c1ccc(OCC2CCOCC2)nc1,0.911 ± 0.044,0.87 ± 0.093,1.09 ± 0.064,0.937 ± 0.044,1.3 ± 0.24,1.51 ± 0.46,0.993 (active)
CCN(CC)CCOC(=O)C(c1ccccc1)C1CCCCC1.Cl (configuration not stated),1.04 ± 0.08,0.861 ± 0.076,0.878 ± 0.082,1.07 ± 0.033,1.31 ± 0.13,1.52 ± 0.18,0.948 (active)
